Assay results published in PubChem BioAssay (NCATS).
Records with an inconclusive call do not appear. The source made the active and inactive calls. Calls follow the shape of the dose curve; as a rule, active = well fitted curve in the direction sought with a large enough effect; inconclusive = small, poorly fitted or top-dose-only effect, or another doubt; inactive = no such curve, though single readings can be large; an effect the other way counts as inactive or inconclusive.

Legend:
[1] = Cell Viability - H-4-II-E (AID 543); also: % is scaled to controls: 0 for no effect and ±100 for the full control effect; nearly all actives have a fitted effect of over 35% in size
In short: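 Rat hepatoma H-4-II-E cells (1500/well) were plated, incubated 5 hr at 37 °C, then exposed to compounds for 40 hr at 37 °C. Cellular ATP was read by CellTiter-Glo luminescence; AC50 came from Hill-equation fits of concentration-response data.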

[2] = Cell Viability - SH-SY5Y (AID 544); settings: SH-SY5Y neuroblastoma cell viability; viability change, negative = cytotoxic: at 92.2 µM (top of the series); also: nearly all actives have a fitted effect of over 55% in size
In short: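 Human neuroblastoma SH-SY5Y cells (1500/well) in complete medium were exposed to compounds for 40 hr at 37 °C; intracellular ATP was then quantified by CellTiter-Glo luminescence after 20 min at room temperature. AC50 came from Hill-equation concentration-response fits.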

[3] = Cell Viability - Renal Proximal Tubule (AID 545); also: nearly all actives have a fitted effect of over 40% in size
In short: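 Luminescent ATP signal (CellTiter-Glo) served as the viability read-out after 40 hr compound exposure of freshly isolated rat proximal tubule cells at 37 °C. Concentration-dependent ATP loss was fitted with the Hill equation to give AC50.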

[4] = Cell Viability - Mesenchymal (AID 546);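 also: cells exposed to compound for 40 hours before reading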
In short: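 Human kidney mesenchymal cells from normal renal glomeruli, 1000 cells/well, rested 5 hr at 37 °C, then treated 40 hr at 37 °C in complete medium. Cellular ATP read by CellTiter-Glo luminescence; AC50 from Hill-equation fits.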

[5] = Cellular Toxicity (caspase-3) HepG2 (AID 654);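 also: cells exposed to compound for 16 hours before reading; 0% = DMSO alone and 100% = caspase signal from 100 µM tamoxifen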
In short: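 HepG2 cells (1500/well) in complete medium were treated with compounds for 16 hr at 37 °C. Caspase-3/7 activity was then read as luminescence from peptide-aminoluciferin cleavage. AC50 came from Hill fits, normalized to DMSO and 100 uM tamoxifen.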

[6] = Cellular Toxicity (caspase-3) Jurkat (AID 655); settings: Jurkat caspase-3 activation, luminescence; caspase-3 activation: at 92.2 µM (top of the series), DMSO = 0%, tamoxifen = 100%;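 also: cells exposed to compound for 16 h at 37 °C before reading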
In short: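 5000 Jurkat cells/well; compound 16 hr, 37 °C; Caspase-Glo 3/7 added, 20 min RT; luminescence read. Norm: DMSO = 0%, tamoxifen 100 uM = 100%. AC50, Hill model.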

[7] = Cellular Toxicity (caspase-3) HUV-EC-C (AID 656)
In short: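 qHTS; HUV-EC-C, 1000 cells/well; 5 hr settle, 16 hr cmpd, 37°C; Caspase-Glo 3/7, 20 min RT; luminescence. Norm: DMSO = 0%, tamoxifen 100 uM = 100%. Hill-fit AC50.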

[8] = Cellular Toxicity (caspase-3) SHSY5Y (AID 657)
In short: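 qHTS, SH-SY5Y, 1500 cells/well, 5 h pre-incubation 37 °C; compound 16 h 37 °C; Caspase-Glo 3/7 1 h RT; luminescence. Norm.: DMSO = 0, 10 uM staurosporine = 100%. Hill fit → AC50.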

[9] = Cellular Toxicity (caspase-3) BJ (AID 658);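 also: 0% = DMSO basal and 100% = 10 µM staurosporine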
In short: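 BJ human foreskin fibroblasts, 1000 cells/well, treated 16 hours at 37 °C in complete medium; caspase 3/7 activity by Caspase-Glo luminescence after 1 hr at room temperature. Normalized to DMSO and 10 uM staurosporine; AC50 from Hill fits.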

[10] = Cellular Toxicity (caspase-3) MRC-5 (AID 659);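 also: 0% = DMSO basal and 100% = 10 µM staurosporine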
In short: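 MRC-5 human normal lung fibroblasts, 1500 cells/well, treated 16 h at 37 °C in complete medium. Caspase 3/7 measured by Caspase-Glo luminescence after 1 h at room temperature. Normalized to DMSO and 10 uM staurosporine; AC50 from Hill fit.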

[11] = Cellular Toxicity (caspase-3) Mesangial (AID 660); settings: mesangial cells, normalized: DMSO 0%, 100 µM tamoxifen 100%; at 91.7 µM (top of the series)
In short: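 Human renal glomerular mesangial cells (1000/well) were treated with compounds for 16 h at 37 °C in complete medium, then caspase 3/7 activity was read by Caspase-Glo luminescence. Data were normalized to DMSO and 100 uM tamoxifen; AC50 from Hill fits.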

[12] = Cellular Toxicity (caspase-3) H-4-II-E (AID 663); settings: H-4-II-E rat hepatoma, scaled: DMSO 0%, 100 µM tamoxifen 100%; at 92.2 µM (top of the series);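 also: cells exposed to compound for 16 hr before readout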
In short: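 Rat hepatoma H-4-II-E cells (1500/well) plated 5 hr, then exposed to compound titrations for 16 hr at 37 °C. Caspase-Glo 3/7 luminescence read after 20 min at RT; data normalized to DMSO and 100 uM tamoxifen, AC50 from Hill fits.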

[13] = Cellular Toxicity (caspase-3) Hek293 (AID 664); settings: HEK293 caspase-3 activation, DMSO = 0%, 100 µM tamoxifen = 100%; at 92.2 µM (top of the series);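 also: cells exposed to compound for 16 h at 37 °C before readout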
In short: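 HEK293 cells were exposed to compounds in complete medium for 16 hr at 37 °C, then caspase-3/7 activity was read by Caspase-Glo 3/7 luminescence after 20 min at room temperature. Data normalized to DMSO and 100 uM tamoxifen; AC50 from Hill fits.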

[14] = Cellular Toxicity (caspase-3) N2a (AID 665);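 also: compound exposure lasted 16 h at 37 °C before readout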
In short: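 Mouse N2a neuroblastoma cells (1500/well) were treated with compounds for 16 h at 37 °C, then caspase-3/7 activity was read by Caspase-Glo luminescence after 1 h at room temperature. Data were normalized to DMSO and 10 uM staurosporine; AC50 from Hill fits.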

[15] = Cellular Toxicity (caspase-3) NIH 3T3 (AID 666);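 also: caspase signal read after 16 h compound exposure; 0% = DMSO basal and 100% = 100 µM tamoxifen stimulation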
In short: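 Mouse NIH 3T3 fibroblasts (1000 cells/well) were treated with compound for 16 hr at 37°C in complete medium; caspase-3/7 activity was read by Caspase-Glo luminescence. Normalized to DMSO and 100 uM tamoxifen; AC50 from Hill fits.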

[16] = Cellular Toxicity (caspase-3) Renal Proximal Tubule (AID 667); settings: Potency: caspase-3 activation;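 also: cells exposed to compound for 16 hours at 37 °C before detection; 0% = DMSO basal and 100% = 10 µM staurosporine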
In short: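 AC50 derived by standard Hill fit of concentration-response data, normalized between DMSO basal and 10 uM staurosporine as 100% stimulation. Cells: primary rat kidney proximal tubule, 16 h treatment at 37 °C.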

[17] = target: Cytochrome P450 3A4 (Homo sapiens) (UniProt P08684); assay: qHTS Assay for Inhibitors and Substrates of Cytochrome P450 3A4 (AID 884); also: % is scaled to controls: 0 for no effect and ±100 for the full control effect; nearly all actives have a fitted effect of over 50% in size
Cytochrome P450 3A4 (Homo sapiens), sequence (P08684 whole entry, looked up): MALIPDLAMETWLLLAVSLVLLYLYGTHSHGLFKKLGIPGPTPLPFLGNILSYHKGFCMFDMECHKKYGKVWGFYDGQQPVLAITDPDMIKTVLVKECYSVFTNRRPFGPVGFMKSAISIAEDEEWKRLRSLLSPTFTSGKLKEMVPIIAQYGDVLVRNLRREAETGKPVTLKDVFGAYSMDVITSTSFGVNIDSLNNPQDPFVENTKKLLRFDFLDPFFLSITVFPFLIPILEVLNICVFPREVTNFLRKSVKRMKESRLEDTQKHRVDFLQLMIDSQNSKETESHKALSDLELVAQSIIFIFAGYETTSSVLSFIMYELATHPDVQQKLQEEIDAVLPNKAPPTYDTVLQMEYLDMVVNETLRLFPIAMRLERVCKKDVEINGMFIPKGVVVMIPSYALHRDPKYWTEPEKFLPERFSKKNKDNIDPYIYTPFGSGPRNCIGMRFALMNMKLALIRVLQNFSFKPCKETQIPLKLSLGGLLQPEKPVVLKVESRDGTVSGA
In short: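 20 nM human CYP3A4 with 25 uM Luciferin-PPXE (at KM) in 200 mM KPO4, preincubated 10 min with compound; NADPH regeneration started a 60 min RT reaction. Luciferin detected by luminescence, normalized to 57 uM ketoconazole as full inhibition.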

[18] = Cell Viability - LYMP2-001 (AID 921);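 also: cells exposed to compound for 24 h at 37 °C; 0% = DMSO only and full inhibition = tetraoctylammonium bromide control wells; nearly all actives have a fitted effect of over 70% in size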
In short: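 Steps: seed 2500 lymphoblastoid cells/well; 5 hr, 37 C; add compound; 24 hr, 37 C; CellTiter-Glo reagent, 30 min room temperature; read luminescence. Concentration-response modeled by Hill equation for AC50.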

[19] = Cellular Toxicity (caspase-3) SK-N-SH (AID 661);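 also: 0% = DMSO basal and 100% = 10 µM staurosporine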
In short: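 SK-N-SH human neuroblastoma cells (1500/well) were treated with compounds for 16 hr at 37 °C in complete medium; caspase 3/7 activity was read by Caspase-Glo luminescence. AC50 came from Hill fits of data normalized to DMSO and 10 uM staurosporine.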

CCCCC(CC)CNCC(CC)CCCC (configuration not stated)
inactive: Potency [1] | Potency [2] | Potency [3] | Potency [4] | Potency [5] | caspase-3 activation [6] 1.24% | outcome [7] | outcome [8] | outcome [9] | outcome [10] | caspase-3 activation [11] -1.31% | caspase-3 activation [12] -0.122% | caspase-3 activation [13] 0.754% | outcome [14] | outcome [15] | Potency [16] | Potency [17] | Potency [18]

COC(=O)CS
inactive: Potency [1] | Potency [2] | Potency [3] | Potency [4] | Potency [5] | caspase-3 activation [6] -2.15% | outcome [7] | outcome [8] | outcome [9] | outcome [10] | caspase-3 activation [11] -1.25% | outcome [19] | caspase-3 activation [12] 0.405% | caspase-3 activation [13] -1.02% | outcome [14] | outcome [15] | Potency [16] | Potency [18]

Nc1cccc(S(=O)(=O)O)c1
inactive: Potency [1] | Potency [2] | Potency [3] | Potency [4] | Potency [5] | caspase-3 activation [6] -0.29% | outcome [7] | outcome [8] | outcome [9] | outcome [10] | outcome [19] | caspase-3 activation [12] -0.597% | caspase-3 activation [13] -1.89% | outcome [14] | outcome [15] | Potency [16] | Potency [17] | Potency [18]

Cc1ccccc1C#N
inactive: Potency [1] | Potency [2] | Potency [3] | Potency [4] | Potency [5] | caspase-3 activation [6] 0.133% | outcome [7] | outcome [8] | outcome [9] | outcome [10] | caspase-3 activation [11] 0.378% | caspase-3 activation [12] 1.11% | caspase-3 activation [13] -1.44% | outcome [14] | outcome [15] | Potency [16] | Potency [17] | Potency [18]

CC(=O)Nc1cccc(N)c1
inactive: Potency [1] | Potency [2] | Potency [3] | Potency [4] | Potency [5] | caspase-3 activation [6] 1.66% | outcome [7] | outcome [8] | outcome [9] | outcome [10] | caspase-3 activation [11] 0.0656% | caspase-3 activation [12] 0.403% | caspase-3 activation [13] 0.134% | outcome [14] | outcome [15] | Potency [16] | Potency [17] | Potency [18]

CCc1ccccc1
inactive: Potency [1] | Potency [2] | Potency [3] | Potency [4] | Potency [5] | caspase-3 activation [6] 1.71% | outcome [7] | outcome [8] | outcome [9] | outcome [10] | outcome [19] | caspase-3 activation [12] 1.3% | caspase-3 activation [13] -0.962% | outcome [14] | outcome [15] | Potency [16] | Potency [17] | Potency [18]

Cc1cc(C)c(N)cc1C
inactive: Potency [1] | Potency [2] | Potency [3] | Potency [4] | Potency [5] | caspase-3 activation [6] -1.78% | outcome [7] | outcome [8] | outcome [9] | outcome [10] | caspase-3 activation [11] -0.153% | outcome [19] | caspase-3 activation [12] -1.64% | caspase-3 activation [13] 2.78% | outcome [14] | outcome [15] | Potency [16] | Potency [18]

CCCCCCO
inactive: Potency [1] | Potency [2] | Potency [3] | Potency [4] | Potency [5] | caspase-3 activation [6] -0.00564% | outcome [7] | outcome [8] | outcome [9] | caspase-3 activation [11] 0.267% | outcome [19] | caspase-3 activation [12] 0.291% | caspase-3 activation [13] 0.42% | outcome [14] | outcome [15] | Potency [16] | Potency [17] | Potency [18]

CC(=O)c1nccs1
inactive: Potency [1] | Potency [2] | Potency [3] | Potency [4] | Potency [5] | caspase-3 activation [6] 0.174% | outcome [7] | outcome [8] | outcome [9] | outcome [10] | caspase-3 activation [11] 0.103% | caspase-3 activation [12] 1.15% | caspase-3 activation [13] 4.27% | outcome [14] | outcome [15] | Potency [16] | Potency [17] | Potency [18]

O=C(O)c1ccc(Cl)cc1Cl
inactive: Potency [1] | Potency [2] | Potency [3] | Potency [4] | Potency [5] | caspase-3 activation [6] -1.11% | outcome [7] | outcome [8] | outcome [9] | outcome [10] | outcome [19] | caspase-3 activation [12] 0.226% | caspase-3 activation [13] 2.7% | outcome [14] | outcome [15] | Potency [16] | Potency [17] | Potency [18]

Cc1cc(C)cc(O)c1
inactive: Potency [1] | Potency [2] | Potency [3] | Potency [4] | Potency [5] | caspase-3 activation [6] 0.986% | outcome [7] | outcome [8] | outcome [9] | outcome [10] | outcome [19] | caspase-3 activation [12] -0.413% | caspase-3 activation [13] 0.338% | outcome [14] | outcome [15] | Potency [16] | Potency [18]

O=[N+]([O-])c1c(Cl)cc(Cl)cc1Cl
inactive: Potency [1] | Potency [2] | Potency [3] | Potency [4] | Potency [5] | caspase-3 activation [6] 0.558% | outcome [7] | outcome [8] | outcome [9] | outcome [10] | caspase-3 activation [11] -0.0612% | caspase-3 activation [12] 0.356% | caspase-3 activation [13] -0.873% | outcome [14] | outcome [15] | Potency [16] | Potency [17] | Potency [18]

Cc1ccc(C(C)(C)C)cc1
inactive: Potency [1] | Potency [2] | Potency [3] | Potency [4] | Potency [5] | caspase-3 activation [6] 1.39% | outcome [7] | outcome [8] | outcome [9] | outcome [10] | caspase-3 activation [12] 0.123% | caspase-3 activation [13] -1.91% | outcome [14] | outcome [15] | Potency [16] | Potency [17] | Potency [18]
